Measurements: the supplement of paper PMC6555819

Experiments:
Experiment in all cases: PBM binding z-score (relative to random genomic background probes); higher = stronger binding; sequences stand for … in GC…GCGATTGACAGCGTAGAATGAAGG
[1] = system: RARb homodimer (NR concentration 270 nM)
Summary of the method: (§1)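 Binding z-scores take random background probes as their reference. They come from custom Agilent 4×180K protein-binding microarrays incubated 1 h with ligand-free nuclear receptor dimers, with antibodies against each partner (one per run) detecting binding. Scanned fluorescence was regression-normalized.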

[2] = system: RARg:RXRa (NR concentration 270 nM, RXRa partner concentration 90 nM)
Summary of the method: as §1

[3] = system: RARg homodimer (NR concentration 270 nM)
Summary of the method: as §1

[4] = system: RXRa DBDmut IVT, anti-RXR (DBD mutation: RXRa K156A/R161A, NR concentration 90 nM)
Summary of the method: as §1

[5] = system: RXRa homodimer (NR concentration 180 nM)
Summary of the method: as §1

[6] = system: THRa:RXRa (NR concentration 90 nM, RXRa partner concentration 90 nM)
Summary of the method: as §1

[7] = system: THRa homodimer (NR concentration 90 nM)
Summary of the method: as §1

[8] = system: VDR homodimer (NR concentration 270 nM)
Summary of the method: as §1

| Sequence | PBM binding z-score [1] | PBM binding z-score [2] | PBM binding z-score [3] | PBM binding z-score [4] | PBM binding z-score [5] | PBM binding z-score [6] | PBM binding z-score [7] | PBM binding z-score [8] |
| --- | --- | --- | --- | --- | --- | --- | --- | --- |
| TCAGACAGGTAAAGGTAACTCAGGTACGCAGTCG | 0.829 | 0.751 | 0.576 | 1.53 | 1.08 | 1.67 | 0.705 | 0.388 |
| TCGAGTAGGTTAGGTGCATTCAGAATGGCGTCGA | 0.197 | -0.25 | -0.0841 | 1.04 | 0.1 | -0.142 | -0.111 | 1.47 |
| AGTATTAGTTGACTTAGGGCAACCGATACGACGC | 1.29 | 0.595 | 1.02 | 0.0389 | 0.49 | 1.53 | 0.518 | 0.538 |
| TCATATAGGCAATACAGGTGAAAGTCGGCATCTA | 0.329 | 0.188 | 0.134 | 1.25 | 0.668 | 0.629 | -0.127 | -0.277 |
| CATACAGGCTCAGCTAGGCCAGAGTAGGGACGGC | -0.642 | -0.268 | 0.0433 | -0.877 | -0.366 | -0.349 | -0.416 | -0.751 |
| TCTCGGAGGACTCGAAAGGTCAGAGCTCGACATC | 4.25 | 3.85 | 3.31 | 0.558 | 3.57 | 2.68 | 0.256 | 0.189 |
| TCTTGTAGATCAGCAGGTTAAGAATGCTGGCCAA | 0.138 | -0.0809 | -0.427 | 0.415 | 0.165 | 0.0436 | -0.197 | -0.438 |
| GCTGCCAGGTCAGGTTGGTCAGCTAACGGGTACG | 2.65 | 2.55 | 3.29 | 0.47 | 1.5 | 2.51 | 1.16 | 0.33 |
| CCTTACGCGTCAAGGTTATAGCACGGGTGGTACG | 0.818 | 0.576 | 0.348 | 0.122 | 1.06 | 1.5 | 0.517 | 0.299 |
| TCGAGTAGGTTAACAATGGGGCATTCAGCTTTCT | 0.737 | 1.49 | 0.51 | 0.509 | 0.809 | 0.284 | -0.587 | -0.182 |
| AGAATGAGGTTATCCGTAGATCAGGGAAGAAAGT | 0.958 | 2.14 | 1.08 | 1.82 | 2.29 | 2.33 | 0.663 | 0.958 |
| CCTAGCAGGCCAGGGTCGCTCAAGCATTTCGCTT | 0.411 | 0.213 | -0.184 | -0.345 | 0.948 | 1.23 | -0.279 | -0.195 |
| ATATGTTGGTTAGCTGGGGTCATTCAGACTAGGC | 3.55 | 3.66 | 2.3 | 1.91 | 4.97 | 4.21 | 3.57 | 5.32 |
| CCCACTGGGGCAAGGTTACCATAACGCACAGCCA | 1.4 | 1.18 | 1.2 | -1.3 | 1.09 | 1.23 | 0.178 | -0.227 |
| GCGACTTGGGCAAAGCAGGTTACCATAAGGTTGG | -0.0673 | -0.0478 | -0.407 | -0.506 | 0.218 | 1.39 | -0.348 | -0.774 |
